Compound activity (PubChem BioAssay)
Most compounds without a hit are left out; they make up all but 11% or so of the library.
L3MBTL1 inh: blocks human L3MBTL1. Q9Y468. AlphaScreen L3MBTL1–H3K9me1 peptide binding. AID 485360. Potency, µM (top dose mostly 57.1 µM), actives largely listed as inhibitors. 230,000 compounds, 0.66% hits; note: nearly all actives have a fitted effect of over 60% in size
Target sequence (Q9Y468 whole entry, looked up): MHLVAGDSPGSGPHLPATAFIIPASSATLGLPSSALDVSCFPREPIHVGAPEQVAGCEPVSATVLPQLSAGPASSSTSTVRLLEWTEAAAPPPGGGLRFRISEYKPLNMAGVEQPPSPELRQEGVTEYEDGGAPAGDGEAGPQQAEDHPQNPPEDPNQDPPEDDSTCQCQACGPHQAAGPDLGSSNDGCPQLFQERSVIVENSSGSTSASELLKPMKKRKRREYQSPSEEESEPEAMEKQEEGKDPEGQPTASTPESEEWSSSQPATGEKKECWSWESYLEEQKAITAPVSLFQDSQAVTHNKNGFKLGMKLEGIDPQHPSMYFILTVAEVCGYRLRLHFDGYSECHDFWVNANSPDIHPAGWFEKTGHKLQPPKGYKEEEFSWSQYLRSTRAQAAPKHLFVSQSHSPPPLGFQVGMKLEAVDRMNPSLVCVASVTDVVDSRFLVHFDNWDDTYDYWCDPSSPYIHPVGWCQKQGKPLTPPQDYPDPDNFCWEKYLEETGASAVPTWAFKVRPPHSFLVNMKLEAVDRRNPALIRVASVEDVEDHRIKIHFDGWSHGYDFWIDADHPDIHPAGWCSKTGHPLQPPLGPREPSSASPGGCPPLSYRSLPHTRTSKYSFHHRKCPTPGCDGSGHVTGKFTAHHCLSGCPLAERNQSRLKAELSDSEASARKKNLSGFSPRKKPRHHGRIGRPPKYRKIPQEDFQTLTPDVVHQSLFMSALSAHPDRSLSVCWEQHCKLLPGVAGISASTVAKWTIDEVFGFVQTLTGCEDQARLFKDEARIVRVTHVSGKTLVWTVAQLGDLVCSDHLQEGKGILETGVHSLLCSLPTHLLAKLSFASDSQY
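Displacement of a biotinylated histone H3(1-15) peptide monomethylated at Lys9 (75 nM) from L3MBTL1 (50 nM) was measured by AlphaScreen after a 30 min room-temperature compound incubation; cefsulodin titration served as intraplate control.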
G9a block: G9a (human) methyltransferase inhibition | G9a H3K9 monomethylation, AlphaScreen, 2 h | Potency, µM (top dose mostly 102 µM), hits mostly inhibitors | 350,000 compounds, 8.8% hits | AID 504332; note: nearly all actives have a fitted effect of over 75% in size
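AlphaScreen detection with an anti-monomethyl H3K9 antibody quantified product after a 2 h room-temperature reaction containing 500 nM biotinylated H3K9 peptide, 20 µM SAM and 20 nM enzyme, which had been preincubated 15 min with compound.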
JMJD2A Tudor: inhibitors of human JMJD2A Tudor domain | AID 504339 | Potency, µM (top dose mostly 114 µM), most hits filed as inhibitors | 390,000 compounds, 4.4% hits | O75164 | AlphaScreen JMJD2A-Tudor / H3K4me3 peptide binding; note: nearly all actives have a fitted effect of over 50% in size
BAZ2B inh: blocks human BAZ2B | Potency, µM (doses to about 114 µM), usual class: inhibitors | 360,000 compounds, 4.4% hits | AlphaScreen BAZ2B-H3K14Ac peptide displacement | AID 504333 | Q9UIF8; note: nearly all actives have a fitted effect of over 60% in size
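Protein-peptide AlphaScreen: BAZ2B 50 nM, b-H3K14Ac 50 nM, 1x PBS pH 7.4 + 0.01% Tween-20. Preincubation 30 min RT; cpd 30 min RT (top 110 uM); beads 20 min RT, light-protected.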
HP1b binding inh: HP1-beta chromodomain-methylated histone interaction inhibition | P83916 | AlphaScreen HP1-beta / biotin-H3K9me3 peptide binding | Potency, µM (doses to about 114 µM), hits mostly inhibitors | 390,000 compounds, 0.56% hits | AID 540317; note: nearly all actives have a fitted effect of over 70% in size
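AlphaScreen: HP1-beta (50 nM) preformed 30 min with biotin-H3(1-18)K9me3 peptide (50 nM) in PBS pH 7.4, 0.01% Tween-20. Compound added for 30 min at RT, then streptavidin donor/nickel chelate acceptor beads (10 ug/mL) for 30 min.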
Hits are given with their value; ! = not active in a repeat; [ ] = remark or other dose. Calls come from the whole dose curve; as a rule, active = well fitted inhibition curve with a large enough effect; inconclusive = small, poorly fitted or top-dose-only effect; inactive = no such curve, though single readings can be large or run the other way.

For Fc1ccc(-n2nnc(-c3ccnc4ccccc34)n2)cc1 the results were L3MBTL1 inh inactive, G9a block inactive, JMJD2A Tudor inactive, BAZ2B inh inactive and HP1b binding inh inactive.
For NC(=O)c1cc2c3ccccc3ccn2c1-c1ccccc1 the results were G9a block 35µM, JMJD2A Tudor 32µM, BAZ2B inh 32µM and HP1b binding inh inconclusive.
For COCCn1c(=S)[nH]c2sc3c(c2c1=O)CCC(C)C3 (centres undefined) the results were G9a block 20µM, JMJD2A Tudor inactive, BAZ2B inh inactive and HP1b binding inh inactive.
`CCOC(=O)N1CCN(CC(=O)NC(=O)Nc2ccc3c(c2)OCCO3)CC1` gave L3MBTL1 inh inactive, G9a block 50µM, JMJD2A Tudor inactive, BAZ2B inh inactive and HP1b binding inh inactive.
COc1ccc(CNCCC(c2ccc3c(c2)OCO3)c2ccccc2OC)cc1 (centres undefined) was read as G9a block inconclusive, JMJD2A Tudor inconclusive, BAZ2B inh inconclusive and HP1b binding inh inactive.
`C/C(=C(/CCO)SS/C(CCO)=C(\C)N(C=O)Cc1cnc(C)nc1N)N(C=O)Cc1cnc(C)nc1N` gave G9a block inactive[12.7 µM].
COc1cccc(NC(=O)c2cnn(-c3ccccc3)c2-n2cccc2)c1 was read as G9a block inactive, JMJD2A Tudor inactive, BAZ2B inh inactive and HP1b binding inh inactive.
For COc1cccc(/C=N/N2CCN(Cc3ccccc3)CC2)c1O the results were L3MBTL1 inh inactive, JMJD2A Tudor inconclusive, BAZ2B inh inconclusive and HP1b binding inh inactive.
`COC(=O)c1ccc(CCc2cc(O)c(Br)cc2O)cc1` gave JMJD2A Tudor 2.8µM and HP1b binding inh inconclusive.
O=C(CNc1ccc(Br)cc1)c1ccc(Br)s1 was read as G9a block 39.8µM, JMJD2A Tudor inactive, BAZ2B inh inconclusive and HP1b binding inh inactive.
`CCOc1ccccc1CNC(=O)c1ccc2nc(N3CCC(C)CC3)sc2c1` gave G9a block inactive, JMJD2A Tudor inactive, BAZ2B inh inactive and HP1b binding inh inactive.
`CCOC(=O)C(=O)NCc1ccc(/C=C2/N=C(C)C(C(=O)OCC)=C2O)o1` gave L3MBTL1 inh inconclusive, JMJD2A Tudor inactive, BAZ2B inh inactive and HP1b binding inh inactive.
Screening CCOc1cccc(=O)c2c(C)n(C)c(C)c12 returned L3MBTL1 inh inconclusive, G9a block inactive, JMJD2A Tudor inconclusive, BAZ2B inh 56µM and HP1b binding inh inactive.
For COC(=O)c1cc2c(-c3ccccc3)cc3ccccn3c-2c1C(=O)OC the results were G9a block 13µM, JMJD2A Tudor 45µM, BAZ2B inh 13µM and HP1b binding inh inconclusive.
For COc1ccccc1OC(C)C(=O)Nc1c(C(=O)c2ccc(Cl)cc2)oc2ccccc12 (centres undefined) the results were G9a block inactive, JMJD2A Tudor inactive, BAZ2B inh inactive and HP1b binding inh inactive.
FC(F)Oc1ccc(-c2csc(NNC3=NCCCCC3)n2)cc1 was read as L3MBTL1 inh inactive, G9a block 13µM, JMJD2A Tudor inconclusive, BAZ2B inh inconclusive and HP1b binding inh inconclusive.
O=S(=O)(Nc1cc(Sc2ncn[nH]2)c(O)c2ccccc12)c1ccccc1 was read as G9a block 1.41µM, JMJD2A Tudor 3.55µM, BAZ2B inh 28.2µM and HP1b binding inh 3.55µM.
`CN1CCN(c2ccc(CNS(=O)(=O)Cc3ccc(Cl)cc3)cc2)CC1` gave L3MBTL1 inh 4.47µM, G9a block inconclusive, JMJD2A Tudor inactive, BAZ2B inh inactive and HP1b binding inh inactive.
Screening Cn1c2ccccc2c2c(C(=O)N3CCN(c4ccccc4)CC3)cn(C3CCCC3)c(=O)c21 returned G9a block 50.1µM, JMJD2A Tudor inconclusive, BAZ2B inh inconclusive and HP1b binding inh inactive.
O=C(NCCc1ccccc1)c1sc2ncccc2c1-n1cccc1 was read as G9a block inactive, JMJD2A Tudor inactive, BAZ2B inh inactive and HP1b binding inh inactive.
C/C(=N\Nc1ccc([N+](=O)[O-])cc1)c1ccc(N)cc1 was read as L3MBTL1 inh inactive, G9a block 7.1µM, JMJD2A Tudor inconclusive, BAZ2B inh inactive and HP1b binding inh inactive.
Screening CC12CCC(=O)N1C(C(=O)Nc1nnc(SCc3ccccc3F)s1)CS2 (centres undefined) returned G9a block 79µM, JMJD2A Tudor inactive, BAZ2B inh inactive and HP1b binding inh inactive.
For CC(=O)Nc1ccc(S(=O)(=O)NC2(C(F)(F)F)C(=O)Nc3c2c(=O)[nH]c(=O)n3-c2ccc(C)c(C)c2)cc1 (centres undefined) the results were G9a block inactive, JMJD2A Tudor inactive, BAZ2B inh inactive and HP1b binding inh inactive.
Screening C/C(=N/Nc1ncc(C(F)(F)F)cc1Cl)c1ccncc1 returned L3MBTL1 inh inactive, G9a block inactive, JMJD2A Tudor inactive, BAZ2B inh inactive and HP1b binding inh inactive.
COc1ccc2c(c1)c1c(c(=O)n(-c3cc(Cl)ccc3C)c(=O)n1CC(=O)N1CCCC1)n2C was read as G9a block inconclusive, JMJD2A Tudor inactive, BAZ2B inh inactive and HP1b binding inh inactive.
Screening CCc1ccc(C2c3c(n[nH]c3C)C(=O)N2c2ccc(C)cc2)cc1 (centres undefined) returned G9a block inactive, JMJD2A Tudor inactive and HP1b binding inh inactive.
For COc1ccc(S(=O)(=O)N2CCOCC2)cc1NC(=O)c1cc2ccccc2o1 the results were L3MBTL1 inh inactive, G9a block 44.7µM, JMJD2A Tudor inactive, BAZ2B inh inactive and HP1b binding inh inactive.
O=C(O)c1cccc(N/N=C/C2=C(Cl)c3cc(Cl)ccc3SC2)c1 was read as G9a block 50µM, JMJD2A Tudor 56µM, BAZ2B inh 50µM and HP1b binding inh inactive.
Screening CCc1ccc(NC(=O)CSc2nc3c(sc4ccccc43)c(=O)n2CCN(CC)CC)cc1 returned G9a block inactive, JMJD2A Tudor inactive, BAZ2B inh inactive and HP1b binding inh inactive.
For O=C(Nc1ccccc1Br)C1CC(=O)N(c2ccc3c(c2)OCCO3)C1 (centres undefined) the results were L3MBTL1 inh inactive, G9a block 79µM, JMJD2A Tudor inactive, BAZ2B inh inactive and HP1b binding inh inactive.
Screening CCOC(=O)CCc1c(C)n[nH]c1C returned G9a block inactive, JMJD2A Tudor inactive, BAZ2B inh inactive and HP1b binding inh inactive.
`COc1ccc(-c2cc(C(C)=O)c(C)n2CCC(=O)Nc2cccc(C)c2C)cc1` gave G9a block inactive, JMJD2A Tudor inactive, BAZ2B inh inactive and HP1b binding inh inactive.
CCc1cc2c(SCc3nc4sc(C(C)=O)c(C)c4c(=O)[nH]3)ncnc2s1 was read as L3MBTL1 inh inactive, G9a block 20µM, JMJD2A Tudor inconclusive, BAZ2B inh inactive and HP1b binding inh inactive.
Screening CCCCn1c(-c2ccc(OC(F)F)cc2)nc2c1c(=O)[nH]c(=O)n2CC(C)C returned G9a block 50.1µM, JMJD2A Tudor inactive, BAZ2B inh inactive and HP1b binding inh inactive.
`CCOC(=O)N1CCN(C(=O)c2ccc(CSc3ccc(Cl)cc3)cc2)CC1` gave L3MBTL1 inh inactive[11.4 µM], G9a block inactive, JMJD2A Tudor 45µM, BAZ2B inh inactive and HP1b binding inh inactive.
